SMILES strings stand for the structures. Out of some 39,000 compounds screened, about 1,500 (3.8%) were called active. The full list was thinned out, with actives kept by preference.

This assay deals with HSkMC (human skeletal muscle cells). The assay can be described thus: cytotoxicity call (relative viability < 0.9). The note with it: 10 µM.
In the case of `Cc1noc(C)c1S(=O)(=O)Nc1ccc2c(c1)C(=O)N([C@H](C)CO)C[C@H](C)[C@@H](CN(C)Cc1ccc(C(F)(F)F)cc1)OCCCC[C@@H](C)O2`, the cytotoxicity call is “inactive”.
For `CCC(=O)N(C)C[C@@H]1Oc2ncc(C#C[C@H](C)O)cc2C(=O)N([C@H](C)CO)C[C@H]1C`, the cytotoxicity call was “inactive”.
`Cc1ccc(S(=O)(=O)N[C@H]2C=C[C@H](CC(=O)NCCN3CCCCC3)O[C@@H]2CO)cc1`: the cytotoxicity call was “inactive”.
For the molecule `C[C@H](CO)N1C[C@H](C)[C@@H](CN(C)Cc2ccc(Cl)c(Cl)c2)Oc2c(NC(=O)Nc3ccccc3)cccc2C1=O`, the cytotoxicity call is “active”.
Take `O=C(Nc1ncc(SCCN2CCCC2)s1)[C@]1(c2ccc(S(=O)(=O)C3CC3)cc2)C[C@H]1C1CCCCC1`: the cytotoxicity call is “active”.
For the molecule `C[C@H]1CN([C@@H](C)CO)C(=O)Cc2cc(NC(=O)Cc3cn(C)c4ccccc34)ccc2O[C@@H]1CN(C)Cc1ccc(Cl)c(Cl)c1`, the cytotoxicity call is “active”.
Consider `CC(/C=C/C(=O)NO)=C\c1ccccc1OCc1cn(CCNC(=O)[C@@H](NS(=O)(=O)c2ccc(C)cc2)C(C)C)nn1`, for which the cytotoxicity call is “inactive”.
For `C[C@H](CO)N1C[C@H](C)[C@@H](CN(C)Cc2ccccc2)OCCCC[C@H](C)Oc2ccc(NC(=O)Nc3cccc4ccccc34)cc2C1=O`, the cytotoxicity call is “active”.
`COc1ccc(NC(=O)N2C[C@H](O)COC[C@H]3O[C@@H](CC(=O)NCc4ccccc4OC)CC[C@@H]32)cc1`: the cytotoxicity call was “inactive”.
On to `COc1ccc(S(=O)(=O)Nc2ccc3c(c2)C(=O)N([C@H](C)CO)C[C@@H](C)[C@H](CN(C)Cc2ccc(C(F)(F)F)cc2)OCCCC[C@@H](C)O3)cc1`, for which the cytotoxicity call was “inactive”.
The entry for `C[C@H]1CN([C@@H](C)CO)C(=O)c2cc(NC(=O)C3CC3)ccc2O[C@H]1CN(C)S(=O)(=O)c1ccc(Cl)cc1` is “inactive”; for `O=C(C[C@@H]1C[C@H]2c3cc(NS(=O)(=O)c4ccc(F)cc4)ccc3O[C@H]2[C@@H](CO)O1)NC1CCCCC1` it is “inactive”.
Consider `C[C@H]1CN([C@@H](C)CO)S(=O)(=O)c2ccc(C#CC(C)(C)O)cc2O[C@H]1CN(C)C(=O)C1CCCCC1`, for which the cytotoxicity call is “inactive”.
With `C[C@@H]1CN([C@@H](C)CO)C(=O)c2cc(NC(=O)Nc3ccccc3)ccc2O[C@H]1CN(C)Cc1ccc(Oc2ccccc2)cc1`, the cytotoxicity call was “inactive”.
As to `C[C@@H]1CCCCO[C@@H](CN(C)Cc2ccncc2)[C@@H](C)CN([C@H](C)CO)C(=O)c2cc(NC(=O)Nc3ccc(C(F)(F)F)cc3)ccc2O1`, the cytotoxicity call is “inactive”.
Take `C[C@@H]1CCCCO[C@@H](CN(C)Cc2ccc(C(=O)Nc3ccccc3N)cc2)[C@@H](C)CN([C@H](C)CO)C(=O)c2cc(NC(=O)Nc3ccc(F)cc3)ccc2O1`: the cytotoxicity call was “inactive”.
Consider `C[C@H]1CN([C@@H](C)CO)C(=O)c2cc(NS(=O)(=O)c3ccc(Cl)cc3)ccc2O[C@@H]1CN(C)Cc1ccc(Cl)c(Cl)c1`, for which the cytotoxicity call was “active”.
For `C[C@H]1CN([C@@H](C)CO)C(=O)c2cccc(NC(=O)Nc3ccc(C(F)(F)F)cc3)c2O[C@@H]1CN(C)Cc1ccc2c(c1)OCO2`, the cytotoxicity call was “active”.
For `CN1C(=O)c2cc(NC(=O)c3ccc(C(F)(F)F)cc3)ccc2OC[C@@H]2O[C@@H](CC(=O)NC3Cc4ccccc4C3)CC[C@H]21`, the cytotoxicity call is “active”.
Turning to `COc1ccc2c3c([nH]c2c1)[C@H](CO)N(C[C@]13CCN(CC1)CC1CCCC1)C(=O)Nc1cccc(c1)F`, the cytotoxicity call was “inactive”.
The entry for `C[C@H](CO)N1C[C@H](C)[C@H](CN(C)C(=O)Cc2ccccc2)OCCCC[C@H](C)Oc2ccc(NC(=O)Nc3ccc4c(c3)OCO4)cc2C1=O` is “inactive”; for `C[C@H](CO)N1C[C@H](C)[C@@H](CN(C)Cc2ccc(-c3ccccc3)cc2)Oc2ccc(NC(=O)Nc3ccc(F)cc3)cc2CC1=O` it is “inactive”.
For the molecule `C[C@@H]1CN([C@@H](C)CO)C(=O)c2cccc(NC(=O)c3nc4ccccc4s3)c2O[C@H]1CN(C)S(=O)(=O)c1cn(C)cn1`, the cytotoxicity call was “inactive”.
The entry for `COc1ccc2c3c(n(c2c1)C)[C@@H](CO)N(C[C@]13CN(C1)S(=O)(=O)c1cn(cn1)C)C(=O)Nc1ccc(cc1)F` is “inactive”.

Source of the values: the antibiotic and cytotoxicity screens of Wong et al. (2023).
